According to PubChem BioAssay (NCATS):
Records with an inconclusive call do not appear. The source made the active and inactive calls. Calls come from the whole dose curve; as a rule, active = well fitted curve in the direction sought with a large enough effect; inconclusive = small, poorly fitted or top-dose-only effect, or another doubt; inactive = no such curve, though single readings can be large; an effect the other way counts as inactive or inconclusive.

Legend:
[1] = target: Ubiquitin carboxyl-terminal hydrolase 1 (Homo sapiens) (UniProt O94782); test: Inhibitors of USP1/UAF1: Pilot qHTS (AID 504865);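 note: rhodamine fluorescence freed from ubiquitin-rhodamine substrate followed over time; top concentration of the series differs between compounds; % is set by controls: 0 for no effect and ±100 for the full control effect; nearly all actives have a fitted effect of over 35% in size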
Method in brief: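 Deubiquitinase activity followed as kinetic rhodamine fluorescence release from 150 nM Ub-Rho. 1 nM USP1/UAF1 with compound, after 15 min room-temperature preincubation, in HEPES pH 7.8 buffer containing TCEP, EDTA, BSA and Tween-20.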

[2] = target: Luciferin 4-monooxygenase (Photinus pyralis) (UniProt P08659); test: Biochemical firefly luciferase enzyme assay for NPC (AID 624030);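 note: purified P. pyralis luciferase at 10 nM with luciferin and ATP substrate; 0% = DMSO and -100% = full luciferase inhibition by PTC124 control; nearly all actives have a fitted effect of over 70% in size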
Method in brief: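 Direct inhibition of firefly luciferase enzyme (10 nM final, 50 mM Tris Acetate) assessed by luminescence within 5 minutes. Percent activity scaled between DMSO and PTC124 positive control, with concentration-effect curves classified by fit quality and response.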

[3] = qHTS profiling for inhibitors of Plasmodium falciparum proliferation (AID 504749); note: nearly all actives have a fitted effect of over 60% in size; note: potency is the fitted concentration of half-maximal effect;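 for activity, negative = inhibition: 0% = DMSO vehicle and full inhibition = artemisinin control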; details: P. falciparum in erythrocytes, SYBR Green DNA, 72 h, at 28.7 µM (top of the series)
Method in brief: (§1)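 In a 72 h erythrocytic culture (37 C, humidified, 5% CO2) at 2.5% hematocrit and 0.3% starting parasitemia, compounds were tested; SYBR Green I in detergent lysis buffer stained parasite DNA overnight.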

[4] = test system: ATS189; test: as above; details: P. falciparum in erythrocytes, SYBR Green DNA, 72 h; series mostly up to 28.7 µM
Method in brief: as §1

[5] = test system: C2A; test: as above; details: P. falciparum in erythrocytes, SYBR Green DNA, 72 h; series mostly up to 28.7 µM
Method in brief: as §1

[6] = test system: CP191; test: as above; details: P. falciparum in erythrocytes, SYBR Green DNA, 72 h; series mostly up to 28.7 µM
Method in brief: as §1

[7] = test system: CP192; test: as above; details: P. falciparum in erythrocytes, SYBR Green DNA, 72 h; series mostly up to 28.7 µM
Method in brief: as §1

[8] = test system: CP201; test: as above; details: P. falciparum in erythrocytes, SYBR Green DNA, 72 h; series mostly up to 28.7 µM
Method in brief: as §1

[9] = test system: CP215; test: as above; details: P. falciparum in erythrocytes, SYBR Green DNA, 72 h; series mostly up to 28.7 µM
Method in brief: as §1

[10] = test system: CP237; test: as above; details: P. falciparum in erythrocytes, SYBR Green DNA, 72 h; series mostly up to 28.7 µM
Method in brief: as §1

[11] = test system: CP238; test: as above; details: P. falciparum in erythrocytes, SYBR Green DNA, 72 h; series mostly up to 28.7 µM
Method in brief: as §1

[12] = test system: CP268; test: as above; details: P. falciparum in erythrocytes, SYBR Green DNA, 72 h; series mostly up to 28.7 µM
Method in brief: as §1

[13] = test system: CP269; test: as above; details: P. falciparum in erythrocytes, SYBR Green DNA, 72 h; series mostly up to 28.7 µM
Method in brief: as §1

[14] = test system: CP286; test: as above; details: P. falciparum in erythrocytes, SYBR Green DNA, 72 h; series mostly up to 28.7 µM
Method in brief: as §1

[15] = test system: CP325; test: as above; details: P. falciparum in erythrocytes, SYBR Green DNA, 72 h; series mostly up to 28.7 µM
Method in brief: as §1

[16] = test system: CP329; test: as above; details: P. falciparum in erythrocytes, SYBR Green DNA, 72 h; series mostly up to 28.7 µM
Method in brief: as §1

[17] = test system: FAB9; test: as above; details: P. falciparum in erythrocytes, SYBR Green DNA, 72 h; series mostly up to 28.7 µM
Method in brief: as §1

[18] = test system: JCK; test: as above; details: P. falciparum in erythrocytes, SYBR Green DNA, 72 h; series mostly up to 28.7 µM
Method in brief: as §1

[19] = test system: PC49; test: as above; details: P. falciparum in erythrocytes, SYBR Green DNA, 72 h; series mostly up to 28.7 µM
Method in brief: as §1

[20] = target: ATP-dependent 6-phosphofructokinase (Trypanosoma brucei brucei) (UniProt O15648); test: qHTS Assay to Find Inhibitors of T. brucei phosphofructokinase: hit validation (AID 492961);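 note: luminescence reports ADP formed as PFK phosphorylates fructose-6-phosphate with ATP; % is set by controls: 0 for no effect and ±100 for the full control effect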
Method in brief: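 In this biochemical qHTS validation, titrated compounds were tested against 1.25 nM PFK with 0.1 mM ATP and 0.5 mM F6P. Percent activity came from controls lacking or containing enzyme.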

Luciferin 4-monooxygenase (Photinus pyralis), sequence (P08659 whole entry, looked up): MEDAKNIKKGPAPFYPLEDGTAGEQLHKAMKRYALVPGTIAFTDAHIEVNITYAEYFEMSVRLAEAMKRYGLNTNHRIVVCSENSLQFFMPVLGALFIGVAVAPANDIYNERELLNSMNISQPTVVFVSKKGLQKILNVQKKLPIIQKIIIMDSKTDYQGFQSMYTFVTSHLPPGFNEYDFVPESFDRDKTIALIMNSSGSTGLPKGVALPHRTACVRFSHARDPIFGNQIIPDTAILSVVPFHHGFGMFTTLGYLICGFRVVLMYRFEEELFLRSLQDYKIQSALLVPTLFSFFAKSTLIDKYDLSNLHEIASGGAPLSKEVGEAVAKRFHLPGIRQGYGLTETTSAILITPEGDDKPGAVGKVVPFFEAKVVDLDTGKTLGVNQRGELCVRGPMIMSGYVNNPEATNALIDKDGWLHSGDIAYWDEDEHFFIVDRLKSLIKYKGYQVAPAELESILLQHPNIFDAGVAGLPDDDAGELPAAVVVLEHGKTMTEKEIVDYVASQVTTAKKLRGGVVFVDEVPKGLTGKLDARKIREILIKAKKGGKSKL
ATP-dependent 6-phosphofructokinase (Trypanosoma brucei brucei), sequence (O15648 whole entry, looked up): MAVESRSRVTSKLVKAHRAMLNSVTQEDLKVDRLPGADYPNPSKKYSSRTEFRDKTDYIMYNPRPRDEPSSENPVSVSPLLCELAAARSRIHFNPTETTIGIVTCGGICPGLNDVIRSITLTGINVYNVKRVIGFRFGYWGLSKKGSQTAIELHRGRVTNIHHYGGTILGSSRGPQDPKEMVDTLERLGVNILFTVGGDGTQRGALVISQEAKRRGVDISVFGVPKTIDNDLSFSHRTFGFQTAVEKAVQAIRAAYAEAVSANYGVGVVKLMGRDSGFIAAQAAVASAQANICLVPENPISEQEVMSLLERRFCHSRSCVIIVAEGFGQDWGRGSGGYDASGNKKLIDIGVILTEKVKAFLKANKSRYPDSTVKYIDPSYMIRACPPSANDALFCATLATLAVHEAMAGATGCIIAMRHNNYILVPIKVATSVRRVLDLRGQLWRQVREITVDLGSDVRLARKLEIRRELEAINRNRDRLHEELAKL
Ubiquitin carboxyl-terminal hydrolase 1 (Homo sapiens), sequence (O94782 whole entry, looked up): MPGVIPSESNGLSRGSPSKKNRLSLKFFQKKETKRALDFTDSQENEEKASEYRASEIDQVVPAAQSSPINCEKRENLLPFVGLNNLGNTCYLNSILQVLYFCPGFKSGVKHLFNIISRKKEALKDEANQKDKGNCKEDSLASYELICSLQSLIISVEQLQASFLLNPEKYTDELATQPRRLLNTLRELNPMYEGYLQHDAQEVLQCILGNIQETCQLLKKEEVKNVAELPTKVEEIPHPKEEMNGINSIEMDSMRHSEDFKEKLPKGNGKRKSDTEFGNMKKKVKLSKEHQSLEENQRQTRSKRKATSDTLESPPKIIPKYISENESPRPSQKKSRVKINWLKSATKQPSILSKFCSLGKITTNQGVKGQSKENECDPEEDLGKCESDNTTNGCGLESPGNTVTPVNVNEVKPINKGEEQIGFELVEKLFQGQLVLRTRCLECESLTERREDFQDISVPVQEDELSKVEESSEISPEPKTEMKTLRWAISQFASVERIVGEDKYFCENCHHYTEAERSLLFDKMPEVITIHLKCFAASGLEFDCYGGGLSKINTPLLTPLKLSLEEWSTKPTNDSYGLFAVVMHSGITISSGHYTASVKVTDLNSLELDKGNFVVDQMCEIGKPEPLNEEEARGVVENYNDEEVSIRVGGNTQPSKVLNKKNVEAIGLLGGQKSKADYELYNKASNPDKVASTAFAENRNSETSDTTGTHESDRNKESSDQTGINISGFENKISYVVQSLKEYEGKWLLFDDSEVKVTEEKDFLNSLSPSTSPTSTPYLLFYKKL

C[C@@H](N)[C@@H](O)c1ccc(O)c(O)c1
inactive: Potency [1] | Potency [2] | activity, negative = inhibition ([3]; parasite line A) -5.35% | activity, negative = inhibition ([3]; parasite line B) 7.25% | Potency [4] | Potency [5] | Potency [6] | Potency [7] | Potency [8] | Potency [9] | Potency [10] | Potency [11] | Potency [12] | Potency [13] | Potency [14] | Potency [15] | Potency [16] | Potency [17] | Potency [18] | Potency [19]

O=C1CC2OCC=C3CN4CC[C@]56c7ccccc7N1C5C2[C@H]3C[C@H]46 (some centres not stated)
inactive: outcome [20] | Potency [1] | activity, negative = inhibition ([3]; parasite line B) -18.7% | Potency [6] | Potency [17] | Potency [19]
active: Potency [10] 5.01 µM | Potency [11] 10 µM | Potency [15] 13.5 µM

Cc1ccc2c(c1)[C@@H]1CN(C)CC[C@H]1N2
inactive: outcome [20] | Potency [1] | Potency [2] | activity, negative = inhibition ([3]; parasite line A) 6.31% | activity, negative = inhibition ([3]; parasite line B) 11.3% | Potency [4] | Potency [5] | Potency [6] | Potency [7] | Potency [8] | Potency [9] | Potency [11] | Potency [12] | Potency [13] | Potency [14] | Potency [15] | Potency [16] | Potency [17] | Potency [18] | Potency [19]

CC(C)=CC1C(C(=O)OCc2coc(Cc3ccccc3)c2)C1(C)C (configuration not stated)
inactive: outcome [20] | Potency [2] | Potency [4] | Potency [5] | Potency [7] | Potency [8] | Potency [9] | Potency [10] | Potency [11] | Potency [12] | Potency [13] | Potency [14] | Potency [15] | Potency [16] | Potency [17] | Potency [18] | Potency [19]

CC(=O)Oc1ccc2c3c1OC1[C@@H](OC(C)=O)C=C[C@H]4[C@H](C2)N(C)CC[C@]314 (some centres not stated)
inactive: outcome [20] | Potency [1] | Potency [2] | activity, negative = inhibition ([3]; parasite line A) 15.5% | activity, negative = inhibition ([3]; parasite line B) 9.45% | Potency [4] | Potency [5] | Potency [6] | Potency [7] | Potency [8] | Potency [9] | Potency [10] | Potency [11] | Potency [12] | Potency [13] | Potency [14] | Potency [15] | Potency [16] | Potency [17] | Potency [18] | Potency [19]

CC(Cc1ccccc1)N(C)C (configuration not stated)
inactive: outcome [20] | Potency [1] | Potency [2] | activity, negative = inhibition ([3]; parasite line A) 9.11% | activity, negative = inhibition ([3]; parasite line B) 11.3% | Potency [4] | Potency [5] | Potency [6] | Potency [7] | Potency [8] | Potency [9] | Potency [10] | Potency [11] | Potency [13] | Potency [14] | Potency [15] | Potency [16] | Potency [17] | Potency [18] | Potency [19]

C#C[C@]1(O)CC[C@H]2[C@@H]3CCC4=CC(=O)CCC4(C)[C@H]3CCC21C (some centres not stated)
inactive: outcome [20] | Potency [2] | activity, negative = inhibition ([3]; parasite line A) -6.98% | activity, negative = inhibition ([3]; parasite line B) 2.88% | Potency [4] | Potency [5] | Potency [6] | Potency [7] | Potency [8] | Potency [9] | Potency [10] | Potency [11] | Potency [12] | Potency [13] | Potency [14] | Potency [15] | Potency [16] | Potency [17] | Potency [18] | Potency [19]

C=CC[C@]1(O)CCC2C3CCC4=CCCCC4C3CCC21C (some centres not stated)
inactive: outcome [20] | Potency [2] | activity, negative = inhibition ([3]; parasite line A) -16.3% | activity, negative = inhibition ([3]; parasite line B) -3.62% | Potency [4] | Potency [5] | Potency [6] | Potency [7] | Potency [8] | Potency [9] | Potency [10] | Potency [11] | Potency [12] | Potency [13] | Potency [14] | Potency [15] | Potency [16] | Potency [17] | Potency [18] | Potency [19]

CC(=O)O[C@H]1C[C@H](O[C@H]2[C@@H](O)CC(O[C@H]3[C@@H](O)C[C@H](O[C@H]4CC[C@@]5(C)[C@H](CC[C@@H]6[C@@H]5CC[C@]5(C)[C@@H](C7=CC(=O)OC7)CC[C@]65O)C4)O[C@@H]3C)O[C@@H]2C)O[C@H](C)[C@H]1O[C@@H]1O[C@H](CO)[C@@H](O)[C@H](O)[C@H]1O (some centres not stated)
inactive: outcome [20] | Potency [1] | Potency [2] | activity, negative = inhibition ([3]; parasite line A) 9.47% | activity, negative = inhibition ([3]; parasite line B) 16.3% | Potency [4] | Potency [5] | Potency [7] | Potency [8] | Potency [9] | Potency [11] | Potency [12] | Potency [13] | Potency [14] | Potency [15] | Potency [16] | Potency [17] | Potency [18] | Potency [19]

Nc1nc(O)c(-c2ccccc2)o1
inactive: outcome [20] | Potency [1] | Potency [2] | activity, negative = inhibition ([3]; parasite line A) 12.1% | activity, negative = inhibition ([3]; parasite line B) 6.38% | Potency [4] | Potency [5] | Potency [6] | Potency [7] | Potency [8] | Potency [9] | Potency [10] | Potency [11] | Potency [12] | Potency [13] | Potency [14] | Potency [15] | Potency [16] | Potency [17] | Potency [18] | Potency [19]

CC(CO)NC(=O)C1C=C2c3cccc4[nH]cc(c34)CC2N(C)C1 (configuration not stated)
inactive: Potency [1] | Potency [2] | activity, negative = inhibition ([3]; parasite line A) -10.6% | activity, negative = inhibition ([3]; parasite line B) -8.5% | Potency [4] | Potency [5] | Potency [6] | Potency [7] | Potency [8] | Potency [9] | Potency [10] | Potency [11] | Potency [12] | Potency [13] | Potency [14] | Potency [15] | Potency [16] | Potency [17] | Potency [18] | Potency [19]
